Test results as given in PubChem BioAssay AID778 (Sanford-Burnham Center for Chemical Genomics, 2007).
In all, about 96,000 compounds went through this assay and about 20,000 (21%) were called active.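 How the source made its calls: active means CYP2C19 inhibition above a set limit at 5 µM in the primary screen (cut at about 50% in these data); inactive means the rest.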 Only a sample is shown.

Molecular target: Cytochrome P450 2C19 (Homo sapiens) (UniProt P33261)
Test: blockers of cytochrome P450 2C19 activity – biochemical, luminescence, ADME assay, primary screen (AID 778);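 further: plate controls were negative control wells for no effect and 2.5 mM tranylcypromine positive control for full effect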
Settings: CYP2C19 Supersomes, luciferin-H EGE luminescence, 30 min; at 5 µM; stronger effect = higher value

Sequence of Cytochrome P450 2C19 (Homo sapiens) (P33261 whole entry, looked up): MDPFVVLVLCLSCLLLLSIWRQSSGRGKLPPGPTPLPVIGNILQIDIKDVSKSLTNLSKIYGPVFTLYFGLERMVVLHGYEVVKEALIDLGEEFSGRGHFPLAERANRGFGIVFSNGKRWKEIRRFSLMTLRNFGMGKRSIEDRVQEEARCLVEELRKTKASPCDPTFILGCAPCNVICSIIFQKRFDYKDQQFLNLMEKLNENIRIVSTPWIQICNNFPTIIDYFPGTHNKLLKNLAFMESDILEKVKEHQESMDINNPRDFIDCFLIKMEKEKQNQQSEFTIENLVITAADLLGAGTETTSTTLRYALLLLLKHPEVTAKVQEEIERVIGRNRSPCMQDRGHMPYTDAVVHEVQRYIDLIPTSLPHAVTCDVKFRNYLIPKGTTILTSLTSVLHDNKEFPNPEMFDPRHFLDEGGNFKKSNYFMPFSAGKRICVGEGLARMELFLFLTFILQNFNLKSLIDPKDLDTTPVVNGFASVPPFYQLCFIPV

SMILES | inhibition
Nc1c(-c2cccc(Cl)c2)cnn1-c1cccc([N+](=O)[O-])c1 | 24% (inactive)
O=C(Cn1cc2c(n1)CCCCC2)NCCN1CCOCC1 | -10.3% (inactive)
COc1cc(C(=O)NC(=S)NCc2ccco2)cc(OC)c1OC | 28.5% (inactive)
Cc1ccc(SCC(=O)Nc2ncc(C)s2)cc1 | 49.5% (inactive)
COCCCn1c(SCc2cccc(OC)c2)nc2cc(OC)c(OC)cc2c1=N | 53.4% (active)
O=C(O)c1cc(S(=O)(=O)N2CCCCCC2)c(Cl)cc1Cl | 0% (inactive)
CC(NC(=O)c1ccco1)C(=O)Nc1nc(-c2ccccn2)cs1 (stereo not given) | 6% (inactive)
COc1ccccc1CNC(=O)CCCNS(=O)(=O)c1cccc2nsnc12 | 7.7% (inactive)
C(=N\n1cnnc1)/c1cccnc1 | -5.3% (inactive)
CSc1ccc(-c2c(C#N)c(N)nc3c2c(C)nn3-c2ccccc2)cc1 | 4.1% (inactive)
CCN(CC)C(=O)CCC(=O)Nc1ccc(C(=O)OC)cc1 | 33.7% (inactive)
COc1cc(C2C(C#N)=C(N)Oc3n[nH]c(-c4ccccn4)c32)cc(OC)c1OC (stereo not given) | 1.9% (inactive)
CCOC(=O)CSc1ncc(-c2cccc(Cl)c2)cn1 | 11.1% (inactive)
Cc1ccc(NC(=O)C(C)c2cccc(C(=O)c3ccccc3)c2)cc1 (stereo not given) | 92.1% (active)
CC1(C)CC(=O)c2sc(N)nc2C1 | 23.6% (inactive)
COc1ccccc1NC(=O)c1ccc(C)s1 | 36.8% (inactive)
CSc1ccccc1NC(=O)c1cc(C2CC2)on1 | 31.1% (inactive)
O=C(NCc1ccccn1)c1ccc2nc(-c3ccco3)c(-c3ccco3)nc2c1 | 43.6% (inactive)
O=C(O)c1ccc(NS(=O)(=O)c2cccc3nsnc23)cc1 | 2% (inactive)
CCOC(=O)Cn1c(SC)nc2sc3c(c2c1=O)CC(C)(C)OC3 | 8.2% (inactive)
Cn1cccc1Cc1nnc(SCC(=O)NCc2ccc3c(c2)OCO3)n1CCc1ccccc1 | 88.3% (active)
O=C(NCc1ccco1)c1cc(-c2cccnc2)nc2ccc(Cl)cc12 | 0.7% (inactive)
CCOc1c(OC)cc(C2C(C#N)=C(N)Oc3n[nH]c(-c4ccncc4)c32)cc1OC (stereo not given) | -7% (inactive)
CC(Oc1ccc(-c2ccccc2)c(F)c1)c1ccn(S(=O)(=O)c2cccc3ccccc23)n1 (stereo not given) | 25% (inactive)
CN1CCN(CC(O)COCc2ccc3c(c2)OCO3)CC1 (stereo not given) | -20.9% (inactive)
Cc1cc(C(F)(F)F)c(C#N)c(SCC(=O)NC2CC2)n1 | 13.5% (inactive)
C=CCCC(=O)Nc1nc(C)c(-c2csc(Nc3ccc(Cl)cc3)n2)s1 | 56.4% (active)

SMILES | inhibition
COC(=O)c1ccc(CSc2nncn2C)cc1 | 39.9% (inactive)
C=CCn1c(=O)c2ccccc2n2c(SCC(=O)N3CCCc4ccccc43)nnc12 | 36.5% (inactive)
CCOC(=O)C1(Cc2ccc(O)cc2)NC(c2ccccc2F)C2C(=O)N(C)C(=O)C21 (stereo not given) | -4.2% (inactive)
CNC(=O)Nc1cc(C(C)(C)C)no1 | 32.3% (inactive)
Cc1cc(C)n(-c2nc(SCC(=O)N3CCCC3)c3c4c(sc3n2)CCCC4)n1 | 49.7% (inactive)
O=c1c2ccccc2c(-c2ccc(Br)cc2)nn1Cc1ccccc1 | 33% (inactive)
Cc1ccc(-c2noc(CSc3nnc(-c4ccccc4)n3C)n2)cc1 | 88.2% (active)
Cn1c(Cn2nnc3ccccc32)nnc1SCC(=O)c1ccccc1F | 7.9% (inactive)
S=c1[nH]nc(-c2ccco2)n1/N=C/c1ccc(Br)s1 | -11.6% (inactive)
CCCNC(=O)CN(Cc1ccccc1F)S(=O)(=O)c1ccc(C)cc1 | 64.4% (active)
S=c1[nH]nc(-c2ccc(Cl)cc2)n1CC1CCCO1 (stereo not given) | 41.3% (inactive)
COc1ccccc1N1CCN(C(=O)c2cc(-c3ccc(Br)cc3)on2)CC1 | -2.9% (inactive)
COc1cc(C(=S)N2CCOCC2)cc(OC)c1OC(=O)c1cc([N+](=O)[O-])cc([N+](=O)[O-])c1 | -1.3% (inactive)
CCCCc1nccn1CCn1ccnc1CCCC | -17.6% (inactive)
CCOC(=O)CSc1nccc(N(C)C)c1C#N | 25.5% (inactive)
Cc1cccc(NC(=O)CSc2nnc(CCCCCNC(=O)OC(C)(C)C)o2)c1C | 63.7% (active)
CCN(CC)P(=O)(/C(Cl)=C\Nc1c(C)n(C)n(-c2ccccc2)c1=O)N(CC)CC | -1.6% (inactive)
CCOC(=O)N1CCN(C(=O)C2CC(c3ccc(F)cc3)=NO2)CC1 (stereo not given) | 1.7% (inactive)
Cc1ccc2oc(=O)c3cnn(CC(=O)N4CCCCCC4)c3c2c1 | -5.2% (inactive)
CC1(C)CC(=O)C=C(NCCN2CCNCC2)C1 | -7.9% (inactive)
O=C(c1cc2c(s1)CCC2)N1CCN(c2ccccc2)CC1 | 48.8% (inactive)
Cc1nc2ccccc2cc1O | 0.7% (inactive)
CS(=O)(=O)N(CC(=O)Nc1ccc(Cl)c(Cl)c1)C1CCCCC1 | 60.7% (active)
Cc1ccn(C(CC(=O)c2ccc(Br)cc2)C(=O)O)n1 (stereo not given) | -25.7% (inactive)
CCCc1nc2ccccc2c(=O)n1NC(=O)c1c(O)c2ccccc2[nH]c1=O | -11.7% (inactive)
C=CCn1c(N)c(C(=O)OCC(C)C)c2nc3ccccc3nc21 | 18.5% (inactive)
O=C(c1ccccc1)N1CCN(c2ccc([N+](=O)[O-])c(NCc3ccco3)c2)CC1 | 82.3% (active)

SMILES | inhibition
CSc1nc(N(C)NC(=O)c2cccc(C)c2)c2ccccc2n1 | 77% (active)
Cc1ccc(S(=O)(=O)NCc2nc3ccccc3c(=O)n2N)cc1 | -4% (inactive)
CC(C)NS(=O)(=O)c1ccc(OCC(=O)Nc2ccc3c(c2)OCCO3)cc1 | 28.9% (inactive)
COc1ccc2c(c1)C(C)=CC(C)(C)N2C(=O)CNCc1ccc2c(c1)OCO2 | 84.8% (active)
COc1cccc2c(=O)n(CC(=O)N3CCCCCC3)ccc12 | 56.9% (active)
COc1ccccc1-c1nc(C#N)c(N2CCC(C(N)=O)CC2)o1 | -9.9% (inactive)
Cc1ccc(/C=N\n2c(-c3ccccc3)n[nH]c2=S)s1 | 4.8% (inactive)
COc1cccc(OCC(O)CN2CCN(CCO)CC2)c1 (stereo not given) | -11.7% (inactive)
CC(C)CNC(=O)CC(c1ccccc1)c1c(O)ccc2ccccc12 (stereo not given) | 58.9% (active)
CCCc1ccc(-c2csc(NC(=O)Cc3cccs3)n2)cc1 | 28% (inactive)
CC1Cc2ccccc2N1C(=O)c1cc2sccc2n1Cc1ccccc1 (stereo not given) | 25.4% (inactive)
CCCOc1ccc(-c2nc(N)n[nH]2)cc1 | 5.8% (inactive)
COc1ccc2c(c1OC)C(=O)c1ccccc1C2=O | 17% (inactive)
COc1ccc(S(=O)(=O)NC(CC(=O)NCc2ccccc2OC)c2ccco2)cc1 (stereo not given) | 38.2% (inactive)
CCCc1[nH]nc2c1C(c1c(C)nn(-c3ccccc3)c1Cl)C(C#N)=C(N)O2 (stereo not given) | 49.2% (inactive)
C=CCN(N=Nc1cccc([N+](=O)[O-])c1)c1cccc([N+](=O)[O-])c1 | 19.3% (inactive)
CCOC(=O)Cc1c(C)nc2c(C#N)c(C)nn2c1C | 12.9% (inactive)
COC(=O)c1oc2ccc(Br)cc2c1NC(C)=O | 14.7% (inactive)
COc1ccc(C)c(Cn2c(-c3nonc3N)nc3ccccc32)c1 | 18.5% (inactive)
Cc1ccc(NC(=O)Nc2ccc3oc(C)nc3c2)cc1 | 3% (inactive)
OC(COCCC12CC3CC(CC(C3)C1)C2)CN1CCCCC1 (stereo not given) | 35.1% (inactive)
Cc1cc(C)cc(N(C(C)C(=O)Nc2c(C)n(C)n(-c3ccccc3)c2=O)S(C)(=O)=O)c1 (stereo not given) | 62% (active)
CCOC(=O)c1ccccc1NC(=O)CC1Nc2ccccc2NC1=O (stereo not given) | 8.5% (inactive)
N#Cc1c(N)sc2c1CCN(C(=O)OCc1ccccc1)C2 | 92.8% (active)
COc1ccc(NC(=O)c2sccc2SCC#N)cc1 | 24.1% (inactive)
C=CC[n+]1c(-c2ccc(C)cc2)csc1NNC(=O)Nc1ccccc1 | 18% (inactive)
C#CCN1C(=O)C(O)(CC(=O)c2cc(OC)ccc2OC)c2ccccc21 (stereo not given) | 51.5% (active)

SMILES | inhibition
CC(C)COC(=O)C1C2C=CC3(CN(C(C)c4ccc(Br)cc4)C(=O)C13)O2 (stereo not given) | 31% (inactive)
CC1(C)C(=O)C2(CCCCC2)C(=O)OC1c1cccs1 (stereo not given) | 15.1% (inactive)
CCOC(=O)CNC(=O)CN1C(=O)CCSc2ccccc21 | 44.3% (inactive)
Cc1ccc(N(Cc2ccc(C(=O)Nc3ccccc3C(=O)NCc3ccco3)cc2)S(C)(=O)=O)cc1C | 87.7% (active)
CC(C)C(=O)N1CCN(CCN=CC2=C(O)CC(c3ccco3)CC2=O)CC1 (stereo not given) | 2.8% (inactive)
COc1ccccc1NC(=O)c1ccc2nc(N3C(=O)CCC3=O)sc2c1 | 13.6% (inactive)
O=C(c1cccs1)N1CCN(C(=O)N2CCOCC2)CC1 | 2.3% (inactive)
COC(=O)c1sc2ncccc2c1OCc1ccc(Cl)cc1Cl | -1.5% (inactive)
CCOc1ccc(N(CC(=O)OC)S(=O)(=O)c2c(C)noc2C)cc1 | 50.6% (active)
O=C(CC(O)(C(F)(F)F)C(F)(F)F)Nc1ccc(Cl)c(Cl)c1 | 77% (active)
O=C(Nc1cc2c3c(c1)C1CCCC1CN3CC1CCCC21)c1ccc([N+](=O)[O-])cc1 (stereo not given) | 28.2% (inactive)
CN1CCN(C(=O)C2C3C=CC(C3)C2C(=O)O)CC1 (stereo not given) | 33.8% (inactive)
COC(=O)c1sccc1NC(=O)c1cc(OC)c(OC)c(OC)c1 | 5.1% (inactive)
Cc1ccnc(N2CCCC(C(=O)Nc3cc(F)ccc3C)C2)n1 (stereo not given) | 99.2% (active)
Cc1cc(=O)n2c3c(cccc13)CCC2 | 18.8% (inactive)
OC1CN=C2Sc3ccccc3N2C1 (stereo not given) | -7.4% (inactive)
COc1ccc(OC)c(C(=O)c2coc3ccc(O)c(CN4CCOCC4)c23)c1 | 52.4% (active)
Cc1nnc(SCC(=O)N/N=C/c2cn(-c3ccccc3)nc2-c2ccc(F)cc2)n1-c1ccccc1 | 3.9% (inactive)
CN(CCCNC(=O)CN1C(=O)CC(C)(C)S(=O)(=O)c2ccccc21)C1CCCCC1 | 9.9% (inactive)
COc1c(Cl)cc(C(=O)Nc2ccc(Cl)cn2)cc1Cl | 3.2% (inactive)
COC(=O)c1ccc(NC(=O)C(C)N2C(=O)c3ccccc3C2=O)cc1 (stereo not given) | 11.8% (inactive)
CCOc1ccccc1N=C1NC(=O)CS1 | -12.1% (inactive)
Cn1c(NC(=O)c2ccco2)c(-c2ccccc2Cl)c(=O)c2ccccc21 | -6.5% (inactive)
Cc1ccc(S(=O)(=O)NC(C)C(=O)Nc2ccccc2C(=O)N2CCCC2)cc1 (stereo not given) | 21.6% (inactive)
